Screening results from PubChem BioAssay.
An excerpt weighted towards active compounds, which were near 6.8% of everything screened.
T cruzi growth-1: T. cruzi proliferation inhibition; T. cruzi beta-gal in NIH3T3, GalScreen luminescence, 90 h; inhibition, % at 8.34 µM; 5.9% of 77,000 active;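 active means mean inhibition above about 93%, with at least 55% of replicates each passing it, limit read from the data, passing the limit was not always enough; inconclusive means only one of those two conditions holds; inactive means neither condition holds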
Pf Dd2 growth: blocks growth of Plasmodium falciparum Dd2 parasites | P. falciparum Dd2 growth, SYBR Green, 72 h; stronger effect = lower value | activity change, % at 10 µM | 2.3% of 94,000 active | AID 1159554; in the data active means activity change below about -80%; inconclusive means no clear call, values can overlap the other calls
C diff HTS: C. difficile growth inhibition; Clostridium difficile clinical isolate growth, OD600, 24 h; stronger effect = lower value; growth activity, negative = inhibition, % at 16 µg/mL (by protocol); 0.25% of 86,000 active;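 active means mean growth activity at or below -80% and every replicate also at or below -80%; inconclusive means mean at or below -80% but some replicate above -80%; inactive means mean growth activity above -80%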;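 further: 0% = DMSO wells and -100% = levofloxacin 16 µg/mL wells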
T cruzi growth-2: Trypanosoma cruzi proliferation inhibition. 72% of 5,600 active. inhibition, % at 8.35 µM. shares compounds with T cruzi growth-1. T. cruzi beta-gal in NIH3T3, GalScreen luminescence, 90 h;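 active means mean replicate inhibition above about 95% and at least 55% of replicates individually reaching it, limit read from the data; inconclusive means only one of the two criteria is met; inactive means neither criterion is met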
T cruzi growth-3: Trypanosoma cruzi proliferation inhibition | shares compounds with T cruzi growth-1 | T. cruzi beta-gal in NIH3T3, GalScreen luminescence, 90 h | inhibition, % at 2.09 µM | 21% of 5,600 active | AID 651740;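 active means mean inhibition above about 95%, with at least 55% of replicates also reaching it, limit read from the data; inconclusive means meets just one of the two conditions; inactive means meets neither condition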;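 further: plate controls were neutral control median for no effect and positive control median for full effect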
3T3 cytotox: NIH/3T3 (mouse) viability loss. shares compounds with T cruzi growth-1. NIH/3T3 viability, CellTiter-Glo ATP luminescence, 90 h. cytotoxicity (signal decrease), % at 8.35 µM. 14% of 5,600 active. AID 651742;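 active means mean signal decrease across replicates above about 35% based on untreated-well scatter, with enough replicates individually passing, limit read from the data; inconclusive means no rule stated though some were filed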;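 further: 0% = median of neutral control wells and 100% = median of positive control wells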
NIH3T3 tox 2: cytotoxicity in mouse NIH/3T3 fibroblasts | shares compounds with T cruzi growth-1 | NIH/3T3 viability, CellTiter-Glo ATP luminescence, 90 h | inhibition, % at 24.9 µM | 56% of 5,600 active | AID 651744;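 active means mean loss of cell viability signal at or above a set limit, and enough replicates individually reaching it; inconclusive means meets only the mean limit or only the replicate share; inactive means meets neither condition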;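 further: 0% = median of neutral control wells and 100% = median of positive control wells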
Numbers without * were called inactive.

How did CN1CCN(C(=O)C[C@H]2CC[C@@H]3[C@H](COC[C@H](O)CN3S(=O)(=O)c3cccc(F)c3)O2)CC1 do in these assays?
T cruzi growth-1: -41; Pf Dd2 growth: 17; C diff HTS: -1

What do the screens show for `C[C@H](CO)N1C[C@H](C)[C@@H](CN(C)S(=O)(=O)c2cccc(F)c2)Oc2ncc(C#CC3CCCC3)cc2C1=O`?
T cruzi growth-1: 119*; Pf Dd2 growth: -72; C diff HTS: 1; T cruzi growth-2: 104*; T cruzi growth-3: 88; 3T3 cytotox: 6; NIH3T3 tox 2: 98*

What do the screens show for `C[C@H](CO)N1C[C@H](C)[C@@H](CN(C)C(=O)Nc2ccc3c(c2)OCO3)Oc2ccc(NC(=O)C3CCCCC3)cc2CC1=O`?
T cruzi growth-1: 6; Pf Dd2 growth: -6; C diff HTS: -3

What do the screens show for `COc1cccc(-c2cnc3c(c2)C(=O)N([C@H](C)CO)C[C@H](C)[C@H](CN(C)C(=O)NC2CCCCC2)O3)c1`?
T cruzi growth-1: 16; Pf Dd2 growth: -22; C diff HTS: 1

How did O=C(Nc1ccc(-c2ccccc2)cc1)[C@H]1[C@H](CO)[C@H]2Cn3c(cccc3=O)[C@H]2N1CC1CCCC1 do in these assays?
Pf Dd2 growth: -40; C diff HTS: 0

Results for C[C@H](CO)N1C[C@H](C)[C@H](CN(C)Cc2ccccc2)Oc2ncc(-c3cccc(F)c3)cc2C1=O ?
T cruzi growth-1: 61; Pf Dd2 growth: -1; C diff HTS: 7

What do the screens show for `Cc1cccc(-c2ccc(C3[C@@H]4CN(C(=O)c5ccncc5)C[C@H]3N4)cc2)c1` (stereo partly drawn)?
Pf Dd2 growth: -9; C diff HTS: -8

Results for Cc1ccc(S(=O)(=O)Nc2ccc3c(c2)C(=O)N([C@@H](C)CO)C[C@H](C)[C@H](CN(C)C(=O)NC(C)C)O3)cc1 ?
T cruzi growth-1: 26; Pf Dd2 growth: 2; C diff HTS: 1

What do the screens show for `O=C(C[C@@H]1C[C@H]2c3cc(NC(=O)C4CCOCC4)ccc3O[C@H]2[C@H](CO)O1)NCc1ccc(Cl)cc1`?
T cruzi growth-1: 70; Pf Dd2 growth: -12; C diff HTS: 3

Results for C[C@@H]1CCCCO[C@@H](CN(C)C(=O)c2ccccc2)[C@@H](C)CN([C@@H](C)CO)C(=O)c2cc(NC(=O)Nc3ccc(C(F)(F)F)cc3)ccc2O1 ?
T cruzi growth-1: 93; Pf Dd2 growth: -58; C diff HTS: 7

Results for C[C@H]1CCCCO[C@H](CN(C)Cc2ccc3c(c2)OCO3)[C@@H](C)CN([C@@H](C)CO)C(=O)c2cc(NC(=O)Nc3cccc4ccccc34)ccc2O1 ?
T cruzi growth-1: 64; Pf Dd2 growth: -76; C diff HTS: 22

How did C[C@@H]1CN([C@@H](C)CO)C(=O)c2cc(C#CC3CCCCC3)cnc2O[C@H]1CN(C)S(=O)(=O)c1ccc(F)cc1 do in these assays?
T cruzi growth-1: 101*; Pf Dd2 growth: -39; C diff HTS: 2; T cruzi growth-2: 105*; T cruzi growth-3: 98*; 3T3 cytotox: 21; NIH3T3 tox 2: 99*

How did C[C@H]1CN([C@@H](C)CO)C(=O)c2cc(NS(=O)(=O)c3cn(C)cn3)ccc2O[C@@H]1CN(C)CC1CCCCC1 do in these assays?
T cruzi growth-1: -5; Pf Dd2 growth: 22; C diff HTS: -1

How did CC(=O)N[C@H]1CC[C@@H](CC(=O)NCC2CCCCC2)O[C@H]1CO do in these assays?
T cruzi growth-1: 6; Pf Dd2 growth: 4; C diff HTS: 0

Results for C[C@@H]1CCCCO[C@H](CN(C)S(=O)(=O)c2ccccc2)[C@H](C)CN([C@@H](C)CO)C(=O)c2cc(NS(=O)(=O)c3cccs3)ccc2O1 ?
T cruzi growth-1: inconclusive; C diff HTS: -6; T cruzi growth-2: 103*; T cruzi growth-3: 46; 3T3 cytotox: -10; NIH3T3 tox 2: -8

What do the screens show for `COCC(=O)N1CC2(C1)[C@H](c1ccccc1)[C@@H](CO)N2C(=O)c1ccncc1`?
Pf Dd2 growth: 13; C diff HTS: -4

Results for COc1ccc(NC(=O)Nc2ccc3c(c2)C(=O)N([C@H](C)CO)C[C@H](C)[C@@H](CN(C)C(=O)Nc2cccc4ccccc24)OCCCC[C@H](C)O3)cc1 ?
T cruzi growth-1: 35; Pf Dd2 growth: -15; C diff HTS: 0

How did C[C@@H]1CCCCO[C@@H](CN(C)C(=O)Nc2ccc3c(c2)OCO3)[C@H](C)CN([C@H](C)CO)C(=O)c2cc(NC(=O)Nc3cccc4ccccc34)ccc2O1 do in these assays?
Pf Dd2 growth: -12; C diff HTS: -6

What do the screens show for `C[C@H]1CN([C@@H](C)CO)C(=O)c2cc(N(C)C)ccc2O[C@@H]1CN(C)S(=O)(=O)c1cccs1`?
T cruzi growth-1: 55; Pf Dd2 growth: -2; C diff HTS: -3

How did C[C@H](CO)N1C[C@H](C)[C@@H](CN(C)C(=O)CCCN(C)C)OCCCC[C@H](C)Oc2ccc(NC(=O)Nc3cccc4ccccc34)cc2C1=O do in these assays?
T cruzi growth-1: 57; Pf Dd2 growth: 5; C diff HTS: 0

How did C[C@H](CO)N1C[C@H](C)[C@H](CN(C)Cc2ccc3c(c2)OCO3)Oc2ccc(NC(=O)CCC(F)(F)F)cc2CC1=O do in these assays?
T cruzi growth-1: 46; Pf Dd2 growth: 3; C diff HTS: 0

How did CN1C(=O)c2cc(NC(=O)c3ccc(Cl)cc3)ccc2OC[C@H]2O[C@@H](CC(=O)NCc3cccc(F)c3)CC[C@H]21 do in these assays?
T cruzi growth-1: 91; Pf Dd2 growth: -8; C diff HTS: 14

How did Cc1noc(C)c1S(=O)(=O)Nc1ccc2c(c1)C(=O)N([C@@H](C)CO)C[C@@H](C)[C@@H](CN(C)S(=O)(=O)c1ccc(Cl)cc1)O2 do in these assays?
T cruzi growth-1: 23; Pf Dd2 growth: -16; C diff HTS: -1

What do the screens show for `Cc1ccc(S(=O)(=O)N(C)C[C@H]2OCCCC[C@@H](C)Oc3ccc(NC(=O)Nc4ccccc4)cc3C(=O)N([C@@H](C)CO)C[C@H]2C)cc1`?
T cruzi growth-1: inconclusive; Pf Dd2 growth: -74; C diff HTS: -2; T cruzi growth-2: 106*; T cruzi growth-3: 103*; 3T3 cytotox: -17; NIH3T3 tox 2: 19

Results for COc1ccccc1S(=O)(=O)N(C)C[C@H]1Oc2cc(C#CCC3CCCC3)ccc2S(=O)(=O)N([C@@H](C)CO)C[C@@H]1C ?
Pf Dd2 growth: -55; C diff HTS: 2
